# PubChem BioAssay AID588726 (The Scripps Research Institute Molecular Screening Center, 2011)
# In all, about 360,000 compounds went through this assay and about 8,200 (2.3%) were called active. No stated cut-off is given here; in the data, active means inhibition above about 27%; inactive means the rest. The sample as a whole holds a higher share of actives than the screen did.
# Molecular target: Fructose-bisphosphate aldolase (Mycobacterium tuberculosis (strain ATCC 25618 / H37Rv)) (UniProt P9WQA3)
# Sequence (P9WQA3 whole entry, looked up): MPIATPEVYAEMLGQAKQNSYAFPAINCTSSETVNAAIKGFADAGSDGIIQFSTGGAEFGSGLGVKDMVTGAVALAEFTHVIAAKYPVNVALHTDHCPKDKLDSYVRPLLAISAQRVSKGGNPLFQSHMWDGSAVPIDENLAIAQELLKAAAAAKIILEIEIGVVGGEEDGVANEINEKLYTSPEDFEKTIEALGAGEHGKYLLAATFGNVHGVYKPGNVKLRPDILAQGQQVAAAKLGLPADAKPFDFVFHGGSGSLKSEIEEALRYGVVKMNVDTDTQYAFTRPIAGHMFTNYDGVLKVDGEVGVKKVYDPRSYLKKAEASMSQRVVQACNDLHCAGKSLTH
# Assay: Mtb FBA enzyme inhibitors, primary screen, biochemical, fluorescence, strain H37Rv (AID 588726);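 further: 0% = vehicle and 100% = reference inhibitor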
# Conditions: purified M. tuberculosis FBA, fluorescence read-out, at 1 µM, hits give high values
row,Structure (SMILES),inhibition
1,Cc1ccc(C)c(Cn2cnc3c(oc4ccccc43)c2=O)c1,-1.54% (inactive)
2,COc1ccc(CNC(=O)c2ccc3oc(C(C)C)nc3c2)cc1,0.16% (inactive)
3,C=CCn1c(N)c(C(=O)OCC(C)C)c2nc3ccccc3nc21,88.6% (active)
4,COc1ccc(C(C)=O)cc1CSc1nc2nc(C)cc(C)n2n1,-0.02% (inactive)
5,CC(Oc1cccc(Cl)c1)C(=O)NC1CC(C)(C)NC(C)(C)C1 (stereo not drawn),0.76% (inactive)
6,CCN(CC)S(=O)(=O)c1ccc(NC(=O)c2cccnc2Cl)c(NC(=O)c2cccnc2Cl)c1,-0.1% (inactive)
7,Cn1c(=O)c(C(=O)Nc2ncccn2)c(O)c2ccccc21,7.7% (inactive)
8,Cc1c(C)c2ccc(OCC(=O)N3CCN(c4cccc(Cl)c4)CC3)cc2oc1=O,6.95% (inactive)
9,COC(=O)c1cn(C(=O)c2ccc(Cl)cc2)c2ccccc12,-0.26% (inactive)
10,COc1cc(N)c(Cl)cc1C(=O)OCC(=O)c1ccc2c(c1)NC(=O)CO2,-2.6% (inactive)
11,CCOC(=O)N1CCN(C(=O)CSc2nc(C)nc3c2c(=O)n(C)c(=O)n3C)CC1,4.39% (inactive)
12,COc1cccc2sc3cc(NCC[C@@H]4CCCN4C)ccc3c(=O)c12,40.4% (active)
13,COCCn1c(=O)[nH]c2cc(C(=O)NCc3cccnc3)ccc2c1=O,12.2% (inactive)
14,CCN(C(=O)C1CCCN(c2nc(-c3ccc(OC)cc3)no2)C1)c1ccc(OC)cc1 (stereo not drawn),-2.44% (inactive)
15,CCCCNC(=O)N1CCCC(N(C)CCc2ccc(OC)c(OC)c2)C1 (stereo not drawn),3% (inactive)
16,Cc1ccc(-c2nn(-c3cccc(F)c3)cc2CNCCc2ccncc2)o1,3.67% (inactive)
17,O=C(NCCN1CCOCC1)c1cc(-c2cccs2)nc2ccccc12,67.9% (active)
18,O=C(O)CCN1C(=O)CC2(CCCCC2)C1=O,1.19% (inactive)
19,Cc1cc(NC(=O)/C=C/C(=O)N(CC(=O)NC2CCCC2)c2ccc(F)cc2)no1,-1.71% (inactive)
20,COc1ccc2c(c1)cc1n2CCN=C1NN,41.9% (active)
21,COc1ccc(C2=NS(=O)(=O)N(C)C(C(=O)N(C)Cc3ccccc3)=C2)cc1,4.86% (inactive)
22,O=C(COC(=O)CNS(=O)(=O)c1ccc(F)c(F)c1F)NC1CCCC1,-3.58% (inactive)
23,CCC1C(=O)c2ccccc2N(C)C1=O (stereo not drawn),34.5% (active)
24,O=C(CSc1ncccn1)N1CCCC1,1.75% (inactive)

row,Structure (SMILES),inhibition
1,CCCN(C(=O)COC(=O)CNS(=O)(=O)c1ccc(NC(C)=O)cc1)C1CCS(=O)(=O)C1 (stereo not drawn),1.9% (inactive)
2,O=C(NC(=S)Nc1ccccc1C(=O)O)c1ccc(-c2ccc(Br)cc2)o1,10.4% (inactive)
3,COC(=O)CSc1nc(C)c2ccc(OC)cc2n1,30.8% (active)
4,COCc1c(N)c(C)nc(Cl)c1C#N,7.26% (inactive)
5,COc1ccc2c(c1)C(=C(C#N)C#N)C(=O)N2CCc1ccccc1,0.52% (inactive)
6,Cc1ccc(Cn2c(C)nc3c(c2=O)c2nc4ccccc4nc2n3Cc2ccco2)cc1,47.6% (active)
7,Cc1cc(C(=O)OCC(=O)Nc2nnc(C(C)C)s2)c2ccccc2n1,1.64% (inactive)
8,C[N+]1(CCNC(=O)/C=N/O)CCCCC1,4.51% (inactive)
9,N#CCc1c[nH]c2ccc([N+](=O)[O-])cc12,-4.4% (inactive)
10,CCCCN(CCCC)CC(O)Cn1c2ccccc2c(=O)c2ccccc21 (stereo not drawn),71.2% (active)
11,CCc1ccc(Nc2ncc3c(n2)CC(c2ccco2)CC3=O)cc1 (stereo not drawn),8.11% (inactive)
12,COc1cccc(NS(=O)(=O)c2ccc(-c3coc(C)n3)cc2)c1,-2.5% (inactive)
13,CN(C)CCCO/N=C(\c1ccccc1)c1ccncc1,-1.04% (inactive)
14,CN(C)C(=O)c1coc2nc3ccccc3nc12,131% (active)
15,COc1ccc2sc(-c3ccccc3OC)c(-c3ccc(OCCN4CCCC4)cc3)c2c1,0.37% (inactive)
16,Cc1ccc(NC(=O)c2cccnc2C(=O)Nc2ccc(C)cc2)cc1,4.35% (inactive)
17,CCc1cccc2c(=O)c(C(=O)NCCCOC)c[nH]c12,1.41% (inactive)
18,CC1CCCN(S(=O)(=O)c2ccc(-c3ccc(=O)[nH]n3)o2)C1 (stereo not drawn),3.28% (inactive)
19,CCCN(CCC)CCCNC(=O)CNC(=O)c1nn(-c2ccc(OC)cc2)c(=O)c2ccccc12,1.04% (inactive)
20,CN(C)CCCN(Cc1cc2cc3c(cc2[nH]c1=O)OCCO3)C(=O)NC1CCCCC1,26.5% (inactive)
21,Nc1ccccc1C(=O)NC1CCCCNC1=O (stereo not drawn),68.5% (active)
22,CCc1ccc(N2CC(C(=O)NC3=NCCS3)CC2=O)cc1 (stereo not drawn),4.59% (inactive)
23,N#CCC(=O)NC1CCC(CC2CCC(NC(=O)CC#N)CC2)CC1 (stereo not drawn),3.18% (inactive)
24,O=C(NC1CCCC1)C1CC(=O)N(c2ccc(F)cc2)C1 (stereo not drawn),-3.06% (inactive)

row,Structure (SMILES),inhibition
1,Cc1ccc(S(=O)(=O)c2nc(NCCCn3ccnc3)sc2Cl)cc1,0.32% (inactive)
2,COc1ccc(CCNC(=O)CCC(=O)NC2CCCCC2)cc1OC,0.12% (inactive)
3,CCc1cccc(C)c1NC(=O)COC(=O)Cc1ccsc1,4.93% (inactive)
4,Cc1csc(/N=C/N(C)C)c1C#N,-1.13% (inactive)
5,CCCCC(NC(=O)c1cccc(Br)c1)C(=O)O (stereo not drawn),3.7% (inactive)
6,COc1ccc(-c2ccc(C(=O)NC(C)C)c3occc23)c(C)c1,69.8% (active)
7,NC(=O)COc1ccc2c3c(c(=O)oc2c1)CCCCC3,114% (active)
8,COc1ccc2c(c1OC)C(=O)N(c1ccc(O)cc1)C2,-2.29% (inactive)
9,COc1ccccc1N1CCN(S(=O)(=O)CCNC(=O)c2ccc(OC(C)C)cc2)CC1,-0.15% (inactive)
10,Oc1ccc(C2Nc3cccc4cccc(c34)N2)cc1,-2.34% (inactive)
11,COCCNC(=O)c1ccccc1-c1nc(-c2ccccc2Cl)no1,0.39% (inactive)
12,C=CCn1c(CCNC(=O)c2ccccc2F)nnc1SCC(=O)Nc1ccc(OC)cc1,43.4% (active)
13,CC(C)(C)C(=O)CSc1ccc(S(=O)(=O)N2CCCC2)cn1,1.92% (inactive)
14,C=CCn1c(C(C)NC(=O)CC)nc2ccccc21 (stereo not drawn),3.68% (inactive)
15,COc1ccc2c(c1)c1ncn(Cc3ccccn3)c(=O)c1n2C,159% (active)
16,COc1ccc(N2CC(C(=O)NCCS(=O)(=O)N3CCN(c4ccccc4)CC3)CC2=O)cc1 (stereo not drawn),-1.82% (inactive)
17,CCCCCn1c(SCCC(C)C)nc2c1c(=O)[nH]c(=O)n2C,-1.96% (inactive)
18,O=C(NCCCN1CCOCC1)c1ccccc1NS(=O)(=O)c1ccc(Br)cc1,0.43% (inactive)
19,O=C(O)CCCn1c(=O)c2cccn2c2ccc(F)cc21,6.9% (inactive)
20,CC(=O)c1cnn(-c2cc(Oc3ccc(F)cc3)ncn2)c1C,2.98% (inactive)
21,O=C(CN(C(=O)c1csnn1)c1ccc(Br)cc1)NC1CCCC1,2.14% (inactive)
22,COC(=O)c1c(-c2cccs2)csc1NC(=O)CSc1ncnc2sc(C)c(C)c12,1.16% (inactive)
23,CCCSc1nc2c(c(=O)n(C)c(=O)n2C)n1Cc1ccc(C)cc1,1.01% (inactive)
24,CN(CCOc1ccccc1)C(=O)c1cc(COc2c(F)cccc2F)on1,-3.64% (inactive)

row,Structure (SMILES),inhibition
1,O=C(CN1CCN(S(=O)(=O)c2ccc(F)cc2)CC1)NC1CC1,0.31% (inactive)
2,CCN(CCn1cccn1)C(=O)CC1C(=O)NCCN1Cc1cccc(OC)c1OC (stereo not drawn),0.01% (inactive)
3,COc1ccc(OC)c(S(=O)(=O)Nc2ccccc2F)c1,-2.78% (inactive)
4,CCCCC[C@@H]1C=C(C(=O)OCC)[C@H](c2ccccc2)N1S(=O)(=O)c1ccc(C)cc1,-1.47% (inactive)
5,CCCOc1ccc2c3c(c(=O)oc2c1OCCC)CCC3,16% (inactive)
6,COc1ccccc1-c1sc2ccccc2c1C#CC1(O)CCCCC1,6.51% (inactive)
7,COc1ccc2c(c1)CC[C@@H]1[C@@H]2CC[C@]2(C)C(=O)CC[C@@H]12,0.88% (inactive)
8,O=C(NCCN1CCN(Cc2ccccc2)CC1)c1cc2c(=O)[nH]c3ccccc3c2s1,47.8% (active)
9,COc1ccc([C@H]2N[C@]3(CCCN(Cc4ccco4)C3=O)[C@H]3C(=O)N(C)C(=O)[C@@H]23)cc1,-1.27% (inactive)
10,CCOc1ccc(-n2c(SCC(N)=O)nnc2-c2ccco2)cc1,0.41% (inactive)
11,CCN1CC=C2C(C#N)=C(N)C(C#N)(C#N)[C@H](c3ccoc3)[C@H]2C1,28% (active)
12,O=C(O)CSc1nccn1-c1cccc(Cl)c1,3.31% (inactive)
13,Cc1ccc(CSCC(=O)N(C)CC(=O)Nc2ccc(C)cc2)cc1,-2.58% (inactive)
14,CCOc1ccc(Nc2nc(Cc3nnc(SCC(=O)c4ccc(C)cc4)o3)cs2)cc1,-1.31% (inactive)
15,Cc1ccc2nc(-c3ccc(Br)cc3)cn2c1,4.66% (inactive)
16,COc1ccc(NC(=O)/C(N=Nc2cccc(S(=O)(=O)Nc3ccc(SC(F)F)cc3)c2)=C(\C)O)cc1,-0.31% (inactive)
17,O=C(Nc1ccc(F)c([N+](=O)[O-])c1)C1CC(=O)N(Cc2ccccc2)C1 (stereo not drawn),-0.61% (inactive)
18,c1cnc(NC2C3CC4CC(C3)CC2C4)nc1 (stereo not drawn),1.67% (inactive)
19,COc1ccc(C2CC(=O)NC(=O)C2)cc1,0.31% (inactive)
20,Cc1nn(C)c(Oc2ccccc2)c1CCNS(=O)(=O)c1ccc(F)cc1,28.7% (active)
21,CC1CC2=C(CC1/C=N/NC(N)=S)C(C)(C)CCC2 (stereo not drawn),-2.62% (inactive)
